Some structures have more than one record in an assay (separate samples or runs), and their calls can disagree. Activity calls are given as the source filed them. The calls were made as follows: active = hit-call score of the fitted dose curve at least 0.9, where 1 is the maximum; inactive = score below 0.9.
Legend:
[1] = ATG_M_61_CIS: Attagene CIS-FACTORIAL HepG2 Assay for M61 Transcription Factor (Internal Marker) (AID 2282937); settings: HepG2 Attagene CIS-FACTORIAL M61 internal marker reporter; actives raise or lower the signal
Outline: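 Using transiently transfected HepG2 liver cells, reporter transcript levels were assessed 24 h post-dosing by RT-PCR and capillary electrophoresis. Changes in either direction were fitted relative to DMSO controls.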

[2] = ATG_EGR_CIS: Attagene CIS-FACTORIAL HepG2 Assay for human Early Growth Response 1 (EGR1) (AID 2282938); settings: HepG2 Attagene CIS-FACTORIAL EGR reporter mRNA; actives raise or lower the signal
Outline: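 Fluorescent capillary-electrophoresis signal of reporter cDNA fragments serves as read-out. HepG2 cells bear transiently transfected cis-promoter reporter units and are exposed 24 h; gain- or loss-of-signal is fitted against DMSO.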

[3] = ATG_M_19_CIS: Attagene CIS-FACTORIAL HepG2 Assay for M19 Transcription Factor (Internal Marker) (AID 2282939); settings: HepG2 Attagene CIS-FACTORIAL M19 internal marker reporter; actives raise or lower the signal
Outline: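 Background-control endpoint from a multiplexed HepG2 reporter panel. Cells carrying cis-regulated reporter constructs are treated 24 h, then reporter transcripts are amplified, fluorescently labelled and sized by capillary electrophoresis. DMSO defines baseline.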

[4] = ATG_ERE_CIS: Attagene CIS-FACTORIAL HepG2 Assay for Estrogen Response Element (ERE) (AID 2282940); settings: HepG2 ERE cis-reporter, Attagene RNA transcript; actives raise or lower the signal
Outline: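 Cells used were human hepatoma HepG2, transfected with multiple reporter transcription units under cis-regulatory promoters. Reporter mRNA, read 24 h post-dosing via fluorescent RT-PCR products on capillary electrophoresis, was fitted bidirectionally relative to DMSO.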

[5] = biological target: Hepatocyte nuclear factor 3-beta (Homo sapiens) (UniProt Q9Y261); assay: ATG_FoxA2_CIS: Attagene CIS-FACTORIAL HepG2 Assay for human Forkhead box A2 (FOXA2) (AID 2282942); settings: HepG2 cis-reporter transcription factor activity, 24 h; actives raise or lower the signal
Chain of Hepatocyte nuclear factor 3-beta (Homo sapiens) (Q9Y261 whole entry, looked up, the tested form may be a part): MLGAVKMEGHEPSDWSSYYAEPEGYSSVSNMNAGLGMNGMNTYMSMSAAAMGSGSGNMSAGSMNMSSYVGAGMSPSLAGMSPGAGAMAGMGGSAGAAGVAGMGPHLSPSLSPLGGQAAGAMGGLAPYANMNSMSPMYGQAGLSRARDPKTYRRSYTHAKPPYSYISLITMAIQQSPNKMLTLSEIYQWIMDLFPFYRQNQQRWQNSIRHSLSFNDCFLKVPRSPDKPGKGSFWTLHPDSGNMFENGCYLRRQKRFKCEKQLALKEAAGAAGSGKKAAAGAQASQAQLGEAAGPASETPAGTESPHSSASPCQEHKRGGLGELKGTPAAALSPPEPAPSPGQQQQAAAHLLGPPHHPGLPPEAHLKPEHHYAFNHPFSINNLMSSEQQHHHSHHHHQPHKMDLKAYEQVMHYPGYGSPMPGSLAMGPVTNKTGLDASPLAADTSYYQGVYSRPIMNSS
Outline: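 Fluorescence signal of reporter cDNA fragments, separated by capillary electrophoresis, reflects endogenous transcription factor activity in transfected HepG2 after 24 h. Both increases and decreases fitted against DMSO.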

[6] = ATG_GATA_CIS: Attagene CIS-FACTORIAL HepG2 Assay for human GATA Binding Protein (AID 2282944); settings: HepG2 GATA cis-element reporter, Attagene multiplex mRNA; actives raise or lower the signal
Outline: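 Endogenous transcription factor activity was captured through cis-promoter-driven reporters in transfected HepG2 cells. After 24 h exposure, reporter transcripts were quantified by RT-PCR with fluorescent capillary electrophoresis, and responses fitted both directions against DMSO.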

[7] = biological target: Bile acid receptor (Homo sapiens) (UniProt Q96RI1); assay: ATG_IR1_CIS: Attagene CIS-FACTORIAL HepG2 Assay for human Nuclear Receptor Subfamily 1 Group H Member 4 (NR1H4), IR1 submotif (AID 2282946); settings: IR1 reporter transcription, actives raise or lower the signal
Chain of Bile acid receptor (Homo sapiens) (Q96RI1 whole entry, looked up): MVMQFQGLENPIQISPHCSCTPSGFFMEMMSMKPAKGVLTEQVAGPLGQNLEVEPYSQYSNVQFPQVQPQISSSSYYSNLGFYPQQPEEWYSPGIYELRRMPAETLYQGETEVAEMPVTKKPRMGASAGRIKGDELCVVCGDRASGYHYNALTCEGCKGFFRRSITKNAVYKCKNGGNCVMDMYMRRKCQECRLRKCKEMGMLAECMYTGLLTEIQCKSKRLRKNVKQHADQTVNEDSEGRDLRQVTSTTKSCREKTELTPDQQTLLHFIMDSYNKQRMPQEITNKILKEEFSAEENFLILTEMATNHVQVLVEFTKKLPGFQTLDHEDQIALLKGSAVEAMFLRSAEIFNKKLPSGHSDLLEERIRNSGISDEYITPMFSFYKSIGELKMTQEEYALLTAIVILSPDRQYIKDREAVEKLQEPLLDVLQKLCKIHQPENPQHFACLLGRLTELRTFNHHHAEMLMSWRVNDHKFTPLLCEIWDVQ
Outline: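 Readout: reporter transcript levels by RT-PCR with fluorescent capillary electrophoresis, from HepG2 cells transiently transfected with multiplexed cis-regulated reporters and dosed 24 h. Gain- or loss-of-signal fitted versus DMSO negative control.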

[8] = ATG_GRE_CIS: Attagene CIS-FACTORIAL HepG2 Assay for human Glucocorticoid Response Elements (GRE) (AID 2282947); settings: HepG2 GRE cis-reporter, Attagene multiplex mRNA; actives raise or lower the signal
Outline: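 Cells (HepG2) bearing transfected cis-promoter reporter transcription units were treated with chemical for 24 hours. Reporter mRNA was measured via RT-PCR with capillary electrophoresis, and activity was fitted in both directions relative to DMSO.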

[9] = ATG_ISRE_CIS: Attagene CIS-FACTORIAL HepG2 Assay for human Interferon Regulatory Factor 1 (IRF1) binding to an Interferon-Stimulated Response Element (ISRE) (AID 2282948); settings: HepG2 ISRE cis-reporter (Attagene), mRNA transcription readout; actives raise or lower the signal
Outline: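 Multiplexed mRNA reporter readout in human liver HepG2 cells: cis-element-driven reporters transfected, compound added for 24 h, transcripts amplified, fluorescently labelled and sized by capillary electrophoresis; curve fitting bidirectional against DMSO.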

[10] = ATG_M_32_CIS: Attagene CIS-FACTORIAL HepG2 Assay for M32 Transcription Factor (Internal Marker) (AID 2282949); settings: HepG2 Attagene cis-factorial M32 reporter, mRNA; actives raise or lower the signal;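 also: background control marker of the multiplexed CIS panel rather than a real target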
Outline: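 HepG2 human liver cells transiently transfected with cis-promoter-driven multiple reporter transcription units, dosed 24 h. Reporter mRNA quantified by RT-PCR, FAM-labelled primer extension, HpaI digest and capillary electrophoresis; bidirectional fit versus DMSO baseline.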

[11] = ATG_M_06_CIS: Attagene CIS-FACTORIAL HepG2 Assay for M06 Transcription Factor (Internal Marker) (AID 2282950); settings: HepG2 Attagene CIS-FACTORIAL M06 internal marker reporter; actives raise or lower the signal
Outline: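 Steps: transfect HepG2 with multiplexed cis-element reporter constructs; dose chemical 24 h; extract RNA with DNase treatment; reverse-transcribe, PCR-amplify, 6-FAM label, HpaI digest; separate fragments by capillary electrophoresis. Activity fitted both directions versus DMSO.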

[12] = biological target: Hypoxia-inducible factor 1-alpha (Homo sapiens) (UniProt Q16665); assay: ATG_HIF1a_CIS: Attagene CIS-FACTORIAL HepG2 Assay for human Hypoxia Inducible Factor 1 (HIF1A) (AID 2282951); settings: HepG2 Attagene cis-factorial HIF1a reporter transcription; actives raise or lower the signal
Chain of Hypoxia-inducible factor 1-alpha (Homo sapiens) (Q16665 whole entry, looked up): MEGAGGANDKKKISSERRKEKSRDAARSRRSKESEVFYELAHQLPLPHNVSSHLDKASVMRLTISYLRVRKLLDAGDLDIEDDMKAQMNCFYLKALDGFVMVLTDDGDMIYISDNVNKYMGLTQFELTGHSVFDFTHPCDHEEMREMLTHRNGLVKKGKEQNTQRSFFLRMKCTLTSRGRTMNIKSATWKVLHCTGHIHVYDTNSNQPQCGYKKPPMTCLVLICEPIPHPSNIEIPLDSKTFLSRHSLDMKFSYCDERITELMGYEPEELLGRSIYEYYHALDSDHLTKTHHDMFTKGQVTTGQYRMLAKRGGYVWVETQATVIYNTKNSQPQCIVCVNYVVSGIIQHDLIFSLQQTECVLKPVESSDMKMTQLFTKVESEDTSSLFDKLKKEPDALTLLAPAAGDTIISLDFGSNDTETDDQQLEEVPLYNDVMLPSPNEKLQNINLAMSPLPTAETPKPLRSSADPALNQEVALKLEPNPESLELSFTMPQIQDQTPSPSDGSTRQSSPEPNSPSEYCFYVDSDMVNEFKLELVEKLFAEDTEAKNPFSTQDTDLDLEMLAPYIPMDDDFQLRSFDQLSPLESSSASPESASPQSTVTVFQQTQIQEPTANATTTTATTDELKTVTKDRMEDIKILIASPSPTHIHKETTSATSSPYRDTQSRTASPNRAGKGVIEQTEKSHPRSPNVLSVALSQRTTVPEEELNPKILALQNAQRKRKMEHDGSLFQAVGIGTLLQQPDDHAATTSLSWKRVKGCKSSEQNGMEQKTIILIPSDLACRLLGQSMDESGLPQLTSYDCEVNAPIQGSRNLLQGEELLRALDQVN
Outline: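 Endogenous-TF cis reporter readout, human HepG2 cells, 24 h incubation; mRNA detected via RT-PCR and capillary electrophoresis fluorescence; DMSO-normalised bidirectional fitting.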

[13] = biological target: Hepatocyte nuclear factor 6 (Homo sapiens) (UniProt Q9UBC0); assay: ATG_HNF6_CIS: Attagene CIS-FACTORIAL HepG2 Assay for human Hepatocyte Nuclear Factor 6 (HNF6) (AID 2282952); settings: HepG2 Attagene cis-factorial HNF6 reporter transcription; actives raise or lower the signal
Chain of Hepatocyte nuclear factor 6 (Homo sapiens) (Q9UBC0 whole entry, looked up): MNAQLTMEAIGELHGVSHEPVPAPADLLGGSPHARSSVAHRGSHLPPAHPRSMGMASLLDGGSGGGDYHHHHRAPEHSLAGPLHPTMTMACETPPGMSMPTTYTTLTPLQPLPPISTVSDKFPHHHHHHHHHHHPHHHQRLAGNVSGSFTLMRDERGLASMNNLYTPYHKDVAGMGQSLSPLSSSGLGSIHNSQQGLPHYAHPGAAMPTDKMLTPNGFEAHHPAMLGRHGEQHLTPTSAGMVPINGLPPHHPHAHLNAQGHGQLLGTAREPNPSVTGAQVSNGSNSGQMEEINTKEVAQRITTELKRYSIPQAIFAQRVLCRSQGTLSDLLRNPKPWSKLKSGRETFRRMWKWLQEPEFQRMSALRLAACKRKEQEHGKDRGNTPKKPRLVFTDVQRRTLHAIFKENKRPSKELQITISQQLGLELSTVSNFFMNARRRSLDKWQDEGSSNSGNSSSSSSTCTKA
Outline: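 Endogenous factor activity read in transiently transfected HepG2 via promoter-regulated reporter transcripts. RNA harvested 24 h post-dosing, reverse-transcribed, PCR-amplified, FAM-labelled, HpaI-digested and resolved by capillary electrophoresis; fitted in both directions against DMSO.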

[14] = biological target: Heat shock factor protein 1 (Homo sapiens) (UniProt Q00613); assay: ATG_HSE_CIS: Attagene CIS-FACTORIAL HepG2 Assay for human Heat Shock Transcription Factor 1 (HSE) (AID 2282953); settings: HepG2 HSE cis-reporter, Attagene RNA transcription; actives raise or lower the signal
Chain of Heat shock factor protein 1 (Homo sapiens) (Q00613 whole entry, looked up, the tested form may be a part): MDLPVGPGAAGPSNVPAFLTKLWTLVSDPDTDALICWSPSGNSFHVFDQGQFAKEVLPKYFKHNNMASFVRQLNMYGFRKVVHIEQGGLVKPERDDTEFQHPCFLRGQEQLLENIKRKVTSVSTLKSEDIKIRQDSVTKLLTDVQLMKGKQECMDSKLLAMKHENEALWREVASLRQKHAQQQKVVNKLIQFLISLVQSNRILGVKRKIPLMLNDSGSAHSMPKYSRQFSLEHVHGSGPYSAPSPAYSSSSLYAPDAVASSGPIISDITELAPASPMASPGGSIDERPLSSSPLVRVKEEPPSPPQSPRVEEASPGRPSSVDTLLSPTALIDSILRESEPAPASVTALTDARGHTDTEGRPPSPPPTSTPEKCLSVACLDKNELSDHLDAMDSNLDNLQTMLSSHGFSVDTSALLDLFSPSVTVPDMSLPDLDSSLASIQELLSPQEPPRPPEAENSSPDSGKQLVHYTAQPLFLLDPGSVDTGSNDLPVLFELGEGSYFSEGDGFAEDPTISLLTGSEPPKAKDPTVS
Outline: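 Cells were transfected with cis-element-driven reporter constructs, dosed for 24 h, then total RNA was reverse-transcribed and reporter cDNA amplified, FAM-labelled and digested with HpaI. Fragments were resolved by capillary electrophoresis; gain or loss was fitted against DMSO.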

[15] = ATG_MRE_CIS: Attagene CIS-FACTORIAL HepG2 Assay for human Metal Responsive Element (MRE) (AID 2282954); settings: HepG2 MRE cis-reporter transcription, Attagene multiplex; actives raise or lower the signal
Outline: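 Cells were transfected with cis-promoter reporter transcription units, then dosed for 24 h. RNA was reverse-transcribed, amplified, fluorescently labelled and resolved by capillary electrophoresis, and activity was fitted in both directions relative to DMSO.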

[16] = ATG_PBREM_CIS: Attagene CIS-FACTORIAL HepG2 Assay for human Phenobarbital-responsive Enhancer Module (PBREM) (AID 2282955); settings: HepG2 PBREM cis-reporter, Attagene multiplexed transcription; actives raise or lower the signal
Outline: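 Readout: reporter mRNA, fluorescent RT-PCR fragments separated by capillary electrophoresis. System: HepG2 transiently transfected with cis-regulated reporter units. Exposure: 24 h. Analysis: bidirectional, DMSO baseline.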

[17] = biological target: Paired box protein Pax-6 (Homo sapiens) (UniProt P26367); assay: ATG_Pax6_CIS: Attagene CIS-FACTORIAL HepG2 Assay for human Paired Box 6 (PAX6) (AID 2282956); settings: HepG2 CIS-FACTORIAL PAX6 reporter transcription, RNA readout; actives raise or lower the signal
Chain of Paired box protein Pax-6 (Homo sapiens) (P26367 whole entry, looked up): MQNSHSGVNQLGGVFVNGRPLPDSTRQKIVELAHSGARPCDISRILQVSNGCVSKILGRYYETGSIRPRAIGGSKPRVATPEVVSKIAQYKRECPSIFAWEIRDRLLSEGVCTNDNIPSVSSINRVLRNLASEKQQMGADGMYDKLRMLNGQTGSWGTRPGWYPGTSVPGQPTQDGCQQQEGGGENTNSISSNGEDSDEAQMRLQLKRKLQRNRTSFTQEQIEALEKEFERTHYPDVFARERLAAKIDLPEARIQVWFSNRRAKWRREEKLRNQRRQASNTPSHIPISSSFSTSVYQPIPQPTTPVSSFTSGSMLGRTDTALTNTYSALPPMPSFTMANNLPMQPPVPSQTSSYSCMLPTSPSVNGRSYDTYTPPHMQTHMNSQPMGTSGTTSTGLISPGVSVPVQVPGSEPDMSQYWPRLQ
Outline: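 Fluorescent RT-PCR products separated by capillary electrophoresis report PAX6-linked promoter mRNA in HepG2 cells 24 h post-dose. Curves fitted bidirectionally, DMSO as negative control.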

[18] = ATG_FoxO_CIS: Attagene CIS-FACTORIAL HepG2 Assay for human Forkhead box O (FoxO) (AID 2282943); settings: HepG2 Attagene cis-reporter, FoxO element, mRNA; actives raise or lower the signal
Outline: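 24 h chemical exposure, HepG2 with transient cis-MRTU transfection. RNA extraction, oligo(dT) RT, reporter-specific PCR, primer-extension labelling, HpaI digestion, CE fragment analysis; bidirectional fit, DMSO baseline.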

[19] = ATG_GLI_CIS: Attagene CIS-FACTORIAL HepG2 Assay for human Zinc Finger Protein GLI1 (AID 2282945); settings: HepG2, Attagene cis-factorial reporter mRNA, GLI element; actives raise or lower the signal
Outline: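 HepG2 cells transiently transfected with cis-promoter multiplexed reporter units report endogenous transcription factor activity. After 24 h chemical exposure, reporter mRNA was quantified by RT-PCR, 6-FAM labelling, HpaI digestion and capillary electrophoresis, with bidirectional fitting against DMSO.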

[20] = ATG_Ets_CIS: Attagene CIS-FACTORIAL HepG2 Assay for human Erythroblast Transformation Specific (ETS) (AID 2282941); settings: HepG2 ETS cis-reporter transcription, actives raise or lower the signal
Outline: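 Cis-regulated reporter mRNA induction in HepG2 (transient transfection), 24 h exposure, RT-PCR plus capillary electrophoresis detection; DMSO serves as negative control and baseline.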

## CCCOC(=O)c1ccc(C(=O)OCCC)nc1
[1]
  outcome: inactive
[2]
  outcome: inactive
[3]
  outcome: inactive
[4]
  outcome: inactive
[5]
  outcome: inactive
[6]
  outcome: inactive
[7]
  outcome: inactive
[8]
  outcome: inactive
[9]
  outcome: inactive
[10]
  outcome: inactive
[11]
  outcome: inactive
[12]
  outcome: inactive
[13]
  outcome: inactive
[14]
  outcome: inactive
[15]
  outcome: inactive
[16]
  outcome: inactive
[17]
  outcome: inactive

## c1ccc(Nc2ccccc2)cc1
[1]
  outcome: inactive
[2]
  outcome: inactive
[3]
  outcome: inactive
[5]
  outcome: inactive
[18]
  outcome: inactive
[6]
  outcome: inactive
[9]
  outcome: inactive
[10]
  outcome: inactive
[11]
  outcome: inactive
[12]
  AC50: 100 µM (active)
  outcome: inactive
[13]
  outcome: inactive
[14]
  outcome: inactive
[15]
  outcome: inactive
[16]
  outcome: inactive
[17]
  outcome: inactive

## COC(=O)c1ccccc1C(=O)O
[1]
  outcome: inactive
[2]
  outcome: inactive
[3]
  outcome: inactive
[4]
  outcome: inactive
[5]
  outcome: inactive
[6]
  outcome: inactive
[8]
  outcome: inactive
[9]
  outcome: inactive
[10]
  outcome: inactive
[11]
  outcome: inactive
[12]
  outcome: inactive
[13]
  outcome: inactive
[14]
  outcome: inactive
[15]
  outcome: inactive
[16]
  outcome: inactive
[17]
  outcome: inactive

## C#CCOC(=O)[C@@H](C)Oc1ccc(Oc2ncc(Cl)cc2F)cc1
[1]
  outcome: inactive
[2]
  outcome: inactive
[3]
  outcome: inactive
[4]
  outcome: inactive
[5]
  outcome: inactive
[6]
  outcome: inactive
[7]
  outcome: inactive
[8]
  outcome: inactive
[9]
  outcome: inactive
[10]
  outcome: inactive
[11]
  outcome: inactive
[12]
  outcome: inactive
[13]
  outcome: inactive
[15]
  outcome: inactive
[16]
  outcome: inactive
[17]
  outcome: inactive

## CCOC(=O)[C@H](C)Oc1ccc(Oc2nc3ccc(Cl)cc3o2)cc1
[1]
  outcome: inactive
[2]
  outcome: inactive
[3]
  outcome: inactive
[5]
  outcome: inactive
[6]
  outcome: inactive
[7]
  outcome: inactive
[8]
  outcome: inactive
[9]
  outcome: inactive
[10]
  outcome: inactive
[11]
  outcome: inactive
[12]
  outcome: inactive
[13]
  outcome: inactive
[14]
  outcome: inactive
[16]
  outcome: inactive
[17]
  outcome: inactive

## COC(=O)c1ccc(I)cc1S(=O)(=O)NC(=O)Nc1nc(C)nc(OC)n1
[1]
  outcome: inactive
[2]
  outcome: inactive
[3]
  outcome: inactive
[5]
  outcome: inactive
[6]
  outcome: inactive
[19]
  outcome: inactive
[8]
  outcome: inactive
[9]
  outcome: inactive
[10]
  outcome: inactive
[11]
  outcome: inactive
[12]
  outcome: inactive
[13]
  outcome: inactive
[14]
  outcome: inactive
[15]
  outcome: inactive
[16]
  outcome: inactive
[17]
  outcome: inactive

## C=CCOC(Cn1ccnc1)c1ccc(Cl)cc1Cl (configuration not stated)
[1]
  outcome: inactive
[2]
  AC50: 30.9 µM (active)
[3]
  outcome: inactive
[20]
  outcome: inactive
[5]
  outcome: inactive
[6]
  outcome: inactive
[19]
  outcome: inactive
[8]
  outcome: inactive
[9]
  outcome: inactive
[10]
  outcome: inactive
[11]
  outcome: inactive
[12]
  AC50: 17.4 µM (active)
[13]
  outcome: inactive
[14]
  AC50: 84.4 µM (active)
[16]
  outcome: inactive
[17]
  AC50: 50 µM (active)

## CCN(CC)C(=O)c1cccc(C)c1
[1]
  outcome: inactive
[2]
  outcome: inactive
[3]
  outcome: inactive
[4]
  outcome: inactive
[5]
  outcome: inactive
[6]
  outcome: inactive
[7]
  outcome: inactive
[8]
  outcome: inactive
[9]
  outcome: inactive
[10]
  outcome: inactive
[11]
  outcome: inactive
[12]
  outcome: inactive
[13]
  outcome: inactive
[14]
  outcome: inactive
[17]
  outcome: inactive

From PubChem BioAssay (EPA / NIEHS)
